# ± gives the standard deviation of the averaged measurements.
# How the values were obtained:
# Experiment in all cases: SPOT peptide array binding signal intensity (averaged, normalized) (arbitrary units (background-subtracted, floor 0; scale differs between SH3 domains)); higher = stronger binding of the SH3 domain to the peptide
# AgAbp1 = target: AgAbp1
# Method in brief: (§1)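 The binding signal is the normalized, background-subtracted spot intensity averaged over replicates; its arbitrary units differ between domains. It was obtained by incubating 10 μg/ml GST-fused SH3 domains from four yeast species overnight at 4°C in TBS-based blocking buffer on cellulose membranes with synthetic 15-mer peptides, cysteines replaced by serines, then detecting with anti-GST antibody, HRP anti-mouse secondary and luminol.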
# AgBbc1 = target: AgBbc1
# Method in brief: as §1
# AgBem1-D1 = target: AgBem1-D1
# Method in brief: as §1
# AgBzz1-D1 = target: AgBzz1-D1
# Method in brief: as §1
# AgBzz1-D2 = target: AgBzz1-D2
# Method in brief: as §1
# AgCyk3 = target: AgCyk3
# Method in brief: as §1
# AgFus1 = target: AgFus1
# Method in brief: as §1
# AgHof1 = target: AgHof1
# Method in brief: as §1
# AgHse1 = target: AgHse1
# Method in brief: as §1
# AgLsb1 = target: AgLsb1
# Method in brief: as §1
# AgLsb4 = target: AgLsb4
# Method in brief: as §1
# AgMyo5 = target: AgMyo5
# Method in brief: as §1
# AgNbp2 = target: AgNbp2
# Method in brief: as §1
# AgRvs167 = target: AgRvs167
# Method in brief: as §1
# AgSho1 = target: AgSho1
# Method in brief: as §1
# AgSla1-D1-D2 = target: AgSla1-D1-D2
# Method in brief: as §1
# AgSla1-D3 = target: AgSla1-D3
# Method in brief: as §1
# CaAbp1-D1 = target: CaAbp1-D1
# Method in brief: as §1
# CaAbp1-D2 = target: CaAbp1-D2
# Method in brief: as §1
# CaBbc1 = target: CaBbc1
# Method in brief: as §1
# CaBem1-D1 = target: CaBem1-D1
# Method in brief: as §1
# CaBzz1-D1 = target: CaBzz1-D1
# Method in brief: as §1
# CaBzz1-D2 = target: CaBzz1-D2
# Method in brief: as §1
# CaCyk3 = target: CaCyk3
# Method in brief: as §1
# CaFus1 = target: CaFus1
# Method in brief: as §1
# CaHof1 = target: CaHof1
# Method in brief: as §1
# CaHse1 = target: CaHse1
# Method in brief: as §1
# CaLsb1 = target: CaLsb1
# Method in brief: as §1
# CaLsb4 = target: CaLsb4
# Method in brief: as §1
# CaMyo5 = target: CaMyo5
# Method in brief: as §1
# CaNbp2 = target: CaNbp2
# Method in brief: as §1
# CaRvs167 = target: CaRvs167
# Method in brief: as §1
# CaRvs167-3 = target: CaRvs167-3
# Method in brief: as §1
# CaSho1 = target: CaSho1
# Method in brief: as §1
# CaSla1-D1-D2 = target: CaSla1-D1-D2
# Method in brief: as §1
# CaSla1-D3 = target: CaSla1-D3
# Method in brief: as §1
# ScAbp1 = target: ScAbp1
# Method in brief: as §1
# ScBbc1 = target: ScBbc1
# Method in brief: as §1
# ScBem1-D1 = target: ScBem1-D1
# Method in brief: as §1
# ScBzz1-D1 = target: ScBzz1-D1
# Method in brief: as §1
# ScBzz1-D2 = target: ScBzz1-D2
# Method in brief: as §1
# ScCyk3 = target: ScCyk3
# Method in brief: as §1
# ScFus1 = target: ScFus1
# Method in brief: as §1
# ScHof1 = target: ScHof1
# Method in brief: as §1
# ScHse1 = target: ScHse1
# Method in brief: as §1
# ScLsb1 = target: ScLsb1
# Method in brief: as §1
# ScLsb2 = target: ScLsb2
# Method in brief: as §1
# ScLsb3 = target: ScLsb3
# Method in brief: as §1
# ScLsb4 = target: ScLsb4
# Method in brief: as §1
# ScMyo3 = target: ScMyo3
# Method in brief: as §1
# ScMyo5 = target: ScMyo5
# Method in brief: as §1
# ScNbp2 = target: ScNbp2
# Method in brief: as §1
# ScPex13 = target: ScPex13
# Method in brief: as §1
# ScRvs167 = target: ScRvs167
# Method in brief: as §1
# ScSho1 = target: ScSho1
# Method in brief: as §1
# ScSla1-D1-D2 = target: ScSla1-D1-D2
# Method in brief: as §1
# ScSla1-D3 = target: ScSla1-D3
# Method in brief: as §1
# SpAbp1-D1 = target: SpAbp1-D1
# Method in brief: as §1
# SpBbc1 = target: SpBbc1
# Method in brief: as §1
# SpBzz1-D1 = target: SpBzz1-D1
# Method in brief: as §1
binder,measurement,setting,value
VSKLRSPNTPRRLRK,SPOT peptide array binding signal intensity,AgAbp1,210 ± 71
same,SPOT peptide array binding signal intensity,AgBbc1,284 ± 140
same,SPOT peptide array binding signal intensity,AgBem1-D1,116 ± 54
same,SPOT peptide array binding signal intensity,AgBzz1-D1,65.5 ± 29
same,SPOT peptide array binding signal intensity,AgBzz1-D2,44.8 ± 5.3
same,SPOT peptide array binding signal intensity,AgCyk3,7 ± 0.71
same,SPOT peptide array binding signal intensity,AgFus1,192 ± 110
same,SPOT peptide array binding signal intensity,AgHof1,68 ± 14
same,SPOT peptide array binding signal intensity,AgHse1,352 ± 230
same,SPOT peptide array binding signal intensity,AgLsb1,3.38 ± 4.1
same,SPOT peptide array binding signal intensity,AgLsb4,48.8 ± 16
same,SPOT peptide array binding signal intensity,AgMyo5,2.75 ± 2.5
same,SPOT peptide array binding signal intensity,AgNbp2,84.2 ± 8.8
same,SPOT peptide array binding signal intensity,AgRvs167,9.83 ± 2.1
same,SPOT peptide array binding signal intensity,AgSho1,13 ± 2.8
same,SPOT peptide array binding signal intensity,AgSla1-D1-D2,334 ± 170
same,SPOT peptide array binding signal intensity,AgSla1-D3,8.88 ± 5.8
same,SPOT peptide array binding signal intensity,CaAbp1-D1,897 ± 89
same,SPOT peptide array binding signal intensity,CaAbp1-D2,576 ± 100
same,SPOT peptide array binding signal intensity,CaBbc1,863 ± 130
same,SPOT peptide array binding signal intensity,CaBem1-D1,64 ± 8.5
same,SPOT peptide array binding signal intensity,CaBzz1-D1,156 ± 7.4
same,SPOT peptide array binding signal intensity,CaBzz1-D2,146 ± 120
same,SPOT peptide array binding signal intensity,CaCyk3,47.2 ± 1.1
same,SPOT peptide array binding signal intensity,CaFus1,230 ± 22
same,SPOT peptide array binding signal intensity,CaHof1,0.5 ± 0.71
same,SPOT peptide array binding signal intensity,CaHse1,4.62 ± 3.4
same,SPOT peptide array binding signal intensity,CaLsb1,0.75 ± 0.35
same,SPOT peptide array binding signal intensity,CaLsb4,778 ± 490
same,SPOT peptide array binding signal intensity,CaMyo5,3.38 ± 0.18
same,SPOT peptide array binding signal intensity,CaNbp2,166 ± 86
same,SPOT peptide array binding signal intensity,CaRvs167,23.8 ± 10
same,SPOT peptide array binding signal intensity,CaRvs167-3,28.2 ± 2.5
same,SPOT peptide array binding signal intensity,CaSho1,131 ± 3.9
same,SPOT peptide array binding signal intensity,CaSla1-D1-D2,270 ± 140
same,SPOT peptide array binding signal intensity,CaSla1-D3,3.88 ± 0.53
same,SPOT peptide array binding signal intensity,ScAbp1,41 ± 23
same,SPOT peptide array binding signal intensity,ScBbc1,266 ± 81
same,SPOT peptide array binding signal intensity,ScBem1-D1,25.2 ± 17
same,SPOT peptide array binding signal intensity,ScBzz1-D1,23 ± 9.9
same,SPOT peptide array binding signal intensity,ScBzz1-D2,9.25 ± 3.9
same,SPOT peptide array binding signal intensity,ScCyk3,110 ± 25
same,SPOT peptide array binding signal intensity,ScFus1,143 ± 42
same,SPOT peptide array binding signal intensity,ScHof1,≤ 0
same,SPOT peptide array binding signal intensity,ScHse1,701 ± 130
same,SPOT peptide array binding signal intensity,ScLsb1,33.2 ± 7.8
same,SPOT peptide array binding signal intensity,ScLsb2,11.8 ± 1.1
same,SPOT peptide array binding signal intensity,ScLsb3,2420 ± 260
same,SPOT peptide array binding signal intensity,ScLsb4,70.5 ± 9.2
same,SPOT peptide array binding signal intensity,ScMyo3,2.62 ± 2.3
same,SPOT peptide array binding signal intensity,ScMyo5,2.88 ± 1.9
same,SPOT peptide array binding signal intensity,ScNbp2,275 ± 49
same,SPOT peptide array binding signal intensity,ScPex13,8.5 ± 12
same,SPOT peptide array binding signal intensity,ScRvs167,230.2 ± 2.2
same,SPOT peptide array binding signal intensity,ScSho1,258 ± 32
same,SPOT peptide array binding signal intensity,ScSla1-D1-D2,953 ± 160
same,SPOT peptide array binding signal intensity,ScSla1-D3,36.2 ± 41
same,SPOT peptide array binding signal intensity,SpAbp1-D1,384 ± 320
same,SPOT peptide array binding signal intensity,SpBbc1,5.75 ± 1.1
same,SPOT peptide array binding signal intensity,SpBzz1-D1,236 ± 150
